Measured values as given in paper PMC4336329 (PLoS ONE, 2015).
Hit rate of the full screen: of about 310,000 compounds, about 2,200 (0.71%) showed an effect of 50% or more. The effect is printed as a negative number. Only a selection was taken, and strong results are over-represented in it overall.

Target: human ether-à-go-go-related gene (hERG) potassium channel (human, UniProt Q12809)
Experiment: primary screen, population patch clamp on CHO cells stably expressing hERG; higher = less effect of the substance
Experimental: Briefly, Chinese hamster ovary (CHO) cells stably expressing the hERG channel were dislodged from tissue culture flasks and dispensed into PPC plates. […] During the recording, background leak currents were estimated by a 100 ms step to -80 mV from an initial holding potential of -70 mV and subtracted from the subsequent current measurement. The campaign was conducted in two phases using slight differences in recording protocol. In the first phase, the initial voltage pulse used a 100 ms step to -30 mV from a holding potential of -70 mV, a 2 s conditioning step to +25 mV, and a 2 s test step to -30 mV. During the second phase of the screen, the potential during the conditioning step was raised to +45 mV. In both phases of the campaign, a secondary voltage pulse was applied using the same parameters as the second phase initial pulse. The initial and secondary pulses were applied in the absence of compound, and upon application of 1 μM and 10 μM test concentrations. Small molecule effects on hERG current density were quantified by […].

Chain of human ether-à-go-go-related gene (hERG) potassium channel (Q12809 whole entry, looked up): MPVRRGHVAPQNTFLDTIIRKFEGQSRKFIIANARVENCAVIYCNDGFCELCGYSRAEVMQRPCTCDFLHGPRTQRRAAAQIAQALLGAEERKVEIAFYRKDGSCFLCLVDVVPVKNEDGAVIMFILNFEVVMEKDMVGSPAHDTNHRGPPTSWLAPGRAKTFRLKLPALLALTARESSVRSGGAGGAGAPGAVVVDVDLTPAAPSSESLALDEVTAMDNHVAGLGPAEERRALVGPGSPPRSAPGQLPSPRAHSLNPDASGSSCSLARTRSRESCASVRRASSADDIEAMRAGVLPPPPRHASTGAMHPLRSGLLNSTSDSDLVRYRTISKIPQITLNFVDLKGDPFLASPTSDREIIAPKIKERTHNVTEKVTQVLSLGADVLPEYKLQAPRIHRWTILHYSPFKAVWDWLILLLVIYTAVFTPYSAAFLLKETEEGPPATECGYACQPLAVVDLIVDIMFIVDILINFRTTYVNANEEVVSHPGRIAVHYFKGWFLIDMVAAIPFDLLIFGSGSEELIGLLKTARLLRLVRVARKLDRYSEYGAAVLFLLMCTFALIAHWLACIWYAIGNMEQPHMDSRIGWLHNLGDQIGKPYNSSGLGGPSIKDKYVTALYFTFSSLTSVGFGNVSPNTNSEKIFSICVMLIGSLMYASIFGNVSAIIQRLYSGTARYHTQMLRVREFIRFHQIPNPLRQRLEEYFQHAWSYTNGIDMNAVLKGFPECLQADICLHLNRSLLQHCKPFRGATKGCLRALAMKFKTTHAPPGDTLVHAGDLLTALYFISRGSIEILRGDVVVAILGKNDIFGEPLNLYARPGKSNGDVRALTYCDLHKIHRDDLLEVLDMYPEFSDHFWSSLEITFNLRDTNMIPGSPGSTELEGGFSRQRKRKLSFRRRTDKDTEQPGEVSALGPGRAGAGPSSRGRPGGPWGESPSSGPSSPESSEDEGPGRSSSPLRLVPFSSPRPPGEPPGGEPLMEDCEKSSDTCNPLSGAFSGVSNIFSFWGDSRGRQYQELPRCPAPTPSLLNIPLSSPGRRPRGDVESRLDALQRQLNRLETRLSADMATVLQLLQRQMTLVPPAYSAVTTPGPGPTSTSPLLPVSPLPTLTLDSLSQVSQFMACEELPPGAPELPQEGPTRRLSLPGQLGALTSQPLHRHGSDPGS

Row | Structure (SMILES) | hERG current change (%, negative = inhibition) at 1uM
1 | CN(CC(=O)Nc1cccc(S(=O)(=O)NC2=NCCCCC2)c1)Cc1ccc(C(C)(C)C)cc1.O=C(O)C(=O)O | 12.9%
2 | O=C(NCc1ccccc1)C(c1ccco1)N(C(=O)c1csnn1)C1CC1 (stereo not drawn) | 11.6%
3 | CCOC(=O)C1CCCN(C(=O)c2cc(-c3ccccc3)on2)C1 (stereo not drawn) | 3.94%
4 | COc1ccc(OC)c(C(O)c2nc3ccccc3n2C(C)C)c1 (stereo not drawn) | 12.9%
5 | CN(Cc1cnn(C)c1)C(=O)c1ccc(OC2CCN(CCc3ccccc3)CC2)cc1 | -8.79%
6 | O=C(NCCCn1ccnc1)/C(=C\c1ccco1)NC(=O)c1ccco1 | -10.8%
7 | COc1ccccc1NC(=O)CN1CCN(CC(=O)Nc2ccc(OC)c(OC)c2)CC1 | 12%
8 | O=C1c2ccccc2C(=O)N1CCSc1nnc(-c2ccco2)n1Cc1ccccc1 | -51.1%
9 | Cc1ccc(NC(=O)NC2CCCCCCC2)cc1C | 11.5%
10 | O=C(Cn1c(C(=O)N2CCN(C3CCCCC3)CC2)cc2sccc21)c1ccccc1 | -47.5%
11 | CC(C)c1cccc(C(C)C)c1NC(=O)CN1C(=O)NC2(CCCCCCC2)C1=O | 8.87%
12 | COc1ccc(CC2(CO)CCN(Cc3ccncc3)CC2)cc1 | 7.36%
13 | CC1(C)CC(=O)c2cc(OCC(=O)NCCCN3CCN(c4ccccc4F)CC3)ccc2O1 | -26%
14 | CN1CCN(c2ccc([N+](=O)[O-])cc2NC(=O)c2ccco2)CC1 | -22.4%
15 | OC(COc1ccccc1)CN1CCN(C(c2ccccc2)c2ccccc2)CC1 (stereo not drawn) | -24.1%
16 | CN1CCN(C(=O)/C(=C\c2cccs2)NC(=O)c2cccs2)CC1 | -77.3%
17 | COc1ccc(Cn2c(-c3ccccc3)nc3c(c(=O)c4ccccc4n3C)c2=O)cc1 | -7.94%
18 | CCOc1cccc(CNc2ccc(O)cc2)c1OCc1ccc(Cl)cc1Cl | 10.8%
19 | Cc1ccc(S(=O)(=O)N/N=C/c2cc(Br)c(C)o2)cc1 | 8.23%
20 | COc1ccc([C@@H]2[C@@H](C(=O)C(C)(C)C)N3N=Cc4ccccc4[C@@H]3C23C(=O)OC(C)(C)OC3=O)cc1OC | -5.04%
21 | CN(C)CCCNC(=O)/C(=C\c1ccc(-c2ccc(Br)cc2)o1)NC(=O)c1ccccc1 | -82%
22 | COC(=O)c1ccccc1Nc1ccnc(Cl)n1 | -6.9%
23 | CCc1nc2ccc(C(=O)N3CCN(c4ccc([N+](=O)[O-])cc4)CC3)cc2nc1CC | -38.2%
24 | COc1ccc(CN2CCN(Cc3cccc4nonc34)CC2CCO)c(C)c1C (stereo not drawn) | -7.13%
